Results filed as inconclusive are left out. Values without a mark were called inactive. Active and inactive are the calls of the source. Calls come from the whole dose curve.
Assay: p53 small molecule agonists, cell-based qHTS assay with human liver microsomes: qHTS cell viability counter screen (AID 1963579); note: nearly all actives have a fitted effect of over 45% in size
Details: p53RE-bla HCT-116 viability, ATP luminescence, 16 h, HLM; series mostly up to 66 µM; activity change, negative = cytotoxicity: at the top concentration
From the text: National Center for Advancing Translational Sciences [NCATS]
Division of Preclinical Innovation [DPI]
U.S. Environmental Protection Agency [EPA]
National Institutes of Environmental Health Sciences [NIEHS]
National Toxicology Program [NTP]
U.S. Food and Drug Administration [FDA]
p53, a tumor suppressor protein, is activated following cellular insult, including DNA damage and other cellular stresses. The activation of p53 regulates cell fate by inducing DNA repair, cell cycle arrest, apoptosis, or cellular senescence. The activation of p53, therefore, is a good indicator of DNA damage and other cellular stresses. […] The activation of the reporter gene under culture conditions can be detected by fluorescence intensity. This cell line was used to screen the Tox21 10K compound library in the condition of presence of human liver microsomes and to identify agonists that activate the p53 signaling pathway after in vitro metabolic activation (Ooka et al., Archive of Toxicology 96:1975-1987, 2022).
Tox21 Assay Protocol Summary:
The p53RE-bla cells were dispensed at 4,000cells/3ul/well in 1536-well black-clear bottom plates. After the assay plates were incubated at 37 C, 5% CO2 incubator for 5 hours, 23 nL of compounds dissolved in DMSO, positive controls or DMSO only was transferred to the assay plate. Following compound addition, 3 uL of human liver microsomes (XenoTech, Kansas City, KS) at final concentration of 0.5 mg/mL and 1uL of B-Nicotinamide adenine dinucleotide 2'-phosphate (NADPH) at final concentration of 0.5 mg/mL were transferred to the assay plate. The plates were incubated at 37 C for 16 hours. 1 uL of LiveBLAzer detection mixture was added to each well and the plates were incubated at room temperature in the dark for 2 h. Fluorescence intensity at 460 and 530 nm emission and 405 nm excitation were measured by an Envision plate reader. For cell viability readout that measures cytotoxicity, 4 ul/well of CellTiter-Glo reagent was added into the assay plates using a Flying Reagent Dispenser. After 30 min incubation at room temperature, the luminescence intensity in the plates was measured using a ViewLux plate reader.
% is set by controls: 0 for no effect and ±100 for the full control effect; potency is the fitted concentration of half-maximal effect.

SMILES | Potency | activity change, negative = cytotoxicity
O=C(O)c1cccc(-c2noc(-c3ccccc3F)n2)c1 | 15.8 µM (active) | 
COc1ccc(CCN(C)CCCC(C#N)(c2cc(OC)c(OC)c(OC)c2)C(C)C)cc1OC (stereo not given) |  | 0.0858% [at 30.3 µM]
CCOC(=O)CCCCCCCCC(=O)OCC |  | -12.5%
Cc1nc(C)nc(N2C[C@@H](C)N(c3ccnc([C@@H](C)O)n3)[C@@H](C)C2)n1 |  | 20.7% [at 30.3 µM]
CC(C)C1OCCN1CCOC(=O)NCCCCCCNC(=O)OCCN1CCOC1C(C)C (stereo not given) |  | -0.965%
CC(=O)CC(=O)OC(C)(C)C |  | 3.69%
CN1Cc2cc(C(=O)N3CCC(C4CCNCC4)CC3)ccc2N[C@@H](CC(=O)O)C1=O |  | 1.23% [at 30.3 µM]
CCCCOCCOC(=O)COc1cc(Cl)c(Cl)cc1Cl |  | -4.78%
Nc1c(N=Nc2ccc(-c3ccc(N=Nc4cc(S(=O)(=O)O)c5ccccc5c4N)cc3)cc2)cc(S(=O)(=O)O)c2ccccc12 |  | 2.83%
O=S(=O)(O)c1ccc(N=Nc2c(O)ccc3ccccc23)cc1 |  | -15.6%
NC12CC3CC(CC(C3)C1)C2 |  | 0.668% [at 30.3 µM]
NCC1CCC(C(=O)Oc2ccc(CCC(=O)O)cc2)CC1 (stereo not given) |  | -0.591% [at 30.3 µM]
C=CC(C)C#N (stereo not given) |  | 0.812%
Cc1nccn1CC1CCc2c(c3ccccc3n2C)C1=O (stereo not given) |  | -14.1% [at 30.3 µM]
O=C(NCC1CN(c2ccc(N3CCOCC3=O)cc2)C(=O)O1)c1ccc(Cl)s1 (stereo not given) |  | -3.93% [at 30.3 µM]
C=C(C)C(=O)OC1CC(C)CC(C)(C)C1 (stereo not given) |  | -1.2%
O=C(O)c1cc(N=Nc2ccc([N+](=O)[O-])cc2)ccc1O |  | -12.6%
CCC(C)CCCC(C)(C)O (stereo not given) |  | -1.87%
CC1(C)CC(OC(=O)CCCCCCCCC(=O)OC2CC(C)(C)NC(C)(C)C2)CC(C)(C)N1 | 0.884 µM (active) | 
CCc1nccnc1C |  | 2.08%

SMILES | Potency | activity change, negative = cytotoxicity
Cc1ccc(-n2nc(C(C)(C)C)cc2NC(=O)Nc2ccc(OCCN3CCOCC3)c3ccccc23)cc1 |  | -10.2% [at 30.3 µM]
Nc1cc(C(F)(F)F)ccc1S |  | 14.1% [at 30.3 µM]
O=C(NS(=O)(=O)/C=C/c1ccccc1)c1ccc(F)cc1Cl |  | 1.01%
NCCCC[C@H](N[C@@H](CCc1ccccc1)C(=O)O)C(=O)N1CCC[C@H]1C(=O)O |  | 1.12% [at 30.3 µM]
CC(C)=CCCC(C)C=O (stereo not given) |  | -2.82%
CC(C)Nc1cccnc1N1CCN(C(=O)c2cc3cc(NS(C)(=O)=O)ccc3[nH]2)CC1 |  | -8.01% [at 30.3 µM]
O=C1c2ccccc2S(=O)(=O)N1CCCCN1CCN(c2ncccn2)CC1 |  | -12.7% [at 30.3 µM]
O=C(c1ccc(O)cc1)c1ccc(Cl)cc1 |  | -10.1%
CC1=C(C(=O)OC(C)C)C(c2cccc([N+](=O)[O-])c2)C(C(=O)OC2CN(C(c3ccccc3)c3ccccc3)C2)=C(N)N1 (stereo not given) |  | -4.88% [at 30.3 µM]
CCc1ccc(C(=O)C(C)CN2CCCCC2)cc1 (stereo not given) |  | -5.34% [at 30.3 µM]
NC(N)=NC(=O)Cc1c(Cl)cccc1Cl |  | 0.439% [at 30.3 µM]
NC(=O)c1ccccc1[N+](=O)[O-] |  | -0.501%
CCOC(=O)N1CCC(n2c(=O)[nH]c3cc(Cl)ccc32)CC1 |  | 0.164% [at 30.3 µM]
COC[C@H](c1ccc(C(F)(F)F)cc1)N1CCN(C2(C)CCN(C(=O)c3c(C)ncnc3C)CC2)C[C@H]1C |  | 8.64% [at 30.3 µM]
O=C1CC2(CCCC2)CC(=O)N1CCNCC1COc2ccccc2O1 (stereo not given) |  | 11.7% [at 30.3 µM]
O=C(O)CCCc1ccccc1 |  | 6.69% [at 30.3 µM]
CCC(=O)Oc1ccc2c(c1)CC[C@@H]1[C@@H]2CC[C@@]2(C)[C@H]1C[C@@H](OC(=O)CC)[C@@H]2OC(=O)CC |  | 0.0263% [at 30.3 µM]
CC(C)(O)c1ccc(CNC(=O)c2cccnc2Oc2ccc3nonc3c2)cc1 |  | 0.755%
O=[N+]([O-])c1ccc2[nH]ncc2c1 |  | -18.5%
COc1cc(C(=O)NCCCCCC(=O)O)cc(OC)c1OC |  | -3.46% [at 30.3 µM]

Source: PubChem BioAssay (Tox21)
